Experimental data from PubChem BioAssay (NCI).
This is part of a sample that, as a whole, favours compounds with a hit. Of some 79,000 tested, about 15% had one in any assay. No stated cut-off is given here; in the data, active means growth inhibition above about 70%; inactive means the rest. Where a SMILES comes first, the peptide text is derived from it. Bridges are numbered along the chain shown (N, C = ends).

Legend:
[1] = NCI Yeast Anticancer Drug Screen. Data for the rad50 strain (AID 155);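 further: 0% = growth of vehicle-only cultures of the same strain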; details: S. cerevisiae rad50 strain growth inhibition; at 50.0 µM; stronger effect = higher value
In short: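 Compounds were tested on a yeast strain with an engineered DNA damage repair alteration; the reported value is growth inhibition normalised to vehicle treatment.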

[2] = NCI Yeast Anticancer Drug Screen. Data for the mec2-1 strain (AID 157); details: S. cerevisiae mec2-1 strain, at 50.0 µM, stronger effect = higher value
In short: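 Yeast mec2-1 mutant treated with compound. Readout: growth inhibition vs vehicle controls.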

[3] = NCI Yeast Anticancer Drug Screen. Data for the sgs1 mgt1 strain (AID 161);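 further: 0% = growth of cultures given vehicle only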; details: S. cerevisiae sgs1 mgt1 strain, at 50.0 µM, stronger effect = higher value
In short: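 Mutant yeast exposed to compound; growth scored against vehicle-only wells.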

[4] = NCI Yeast Anticancer Drug Screen. Data for the cln2 rad14 strain (AID 165);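 further: 0% = growth equal to vehicle treated cultures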; details: S. cerevisiae cln2 rad14 strain, at 50.0 µM, stronger effect = higher value
In short: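 cln2 rad14 yeast strain; compound exposure; growth inhibition read vs vehicle controls.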

[5] = NCI Yeast Anticancer Drug Screen. Data for the bub3 strain (AID 167); details: S. cerevisiae bub3 mutant strain, at 50.0 µM, stronger effect = higher value
In short: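 Growth of a checkpoint-deficient yeast mutant is measured after compound exposure. Values represent inhibition relative to vehicle.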

[6] = NCI Yeast Anticancer Drug Screen. Data for the mlh1 rad18 strain (AID 175); details: S. cerevisiae mlh1 rad18 strain growth inhibition; at 50.0 µM; stronger effect = higher value
In short: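 Yeast w/ defined DNA-repair lesions; compound exposure; growth vs vehicle controls → % inhibition.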

Measured: growth inhibition

CN1CCc2sccc2C(c2ccccc2)O1 (centres undefined)
inactive: [1] 0.75% | [2] 16.1% | [3] -3.8% | [4] 0.65% | [5] 17.2% | [6] -3.4%

CCOC(=O)/C=C\SCCC(=O)O
inactive: [1] 10.1% | [2] 11.1% | [3] 15.8% | [4] 25.9% | [5] 27.1% | [6] 41.9%

O=C(Cc1cc2ccccc2[nH]c1=O)Nc1ccccc1
inactive: [1] 9.55% | [2] -7.2% | [3] 6.75% | [4] -27% | [5] -2.2% | [6] -5.55%

CCN(CC)C(=O)c1ccc(O)c(OC)c1
inactive: [1] 17.7% | [2] 17% | [3] 7.3% | [4] 7.65% | [5] -7.3% | [6] -4.3%

CNS(=O)(=O)c1c(C)cccc1CC(=O)c1ccccc1
inactive: [1] -4.3% | [2] 0.65% | [3] 12.2% | [4] -12.8% | [5] 14.8% | [6] -8.2%

O=C1CSC(c2ccccc2C(F)(F)F)N1c1nncs1 (centres undefined)
inactive: [1] 18.4% | [2] 1% | [3] 11.6% | [4] -46% | [5] -39.2% | [6] 9.8%

COC(=O)NN=C1C(C)(C)C(=O)C1(C)C
inactive: [1] -20.7% | [2] -21.8% | [3] -25.4% | [4] 6.05% | [5] -29.4% | [6] -20.1%

Cc1cccc(-c2cc(=O)c3c(C)ccnc3[nH]2)c1
inactive: [1] 10.3% | [2] -1% | [3] -0.85% | [4] -4.5% | [5] -3.3% | [6] -12.9%

O=C(Nc1ccccc1)OC1CCCC12CC2 (centres undefined)
inactive: [1] 8.7% | [2] 4.9% | [3] -16.1% | [4] -4.8% | [5] -2.25% | [6] 23.1%

CCCCc1c(O)c2c(=O)n(C)c(=O)n3c4ccccc4n(c1=O)c23
inactive: [1] -1.55% | [2] -9.7% | [3] -1% | [4] -22.1% | [5] -0.3% | [6] 10.8%

OCCN(CCO)c1nc(N(CCO)CCO)nc(N(CCO)CCO)n1
inactive: [1] 19.8% | [2] 16.4% | [3] 20.2% | [4] 31.5% | [5] 17.2% | [6] 19.6%

O=C1OC(C(Cl)(Cl)Cl)Nc2ccccc21 (centres undefined)
inactive: [1] 13.8% | [2] -19.8% | [3] 9.35% | [4] 15.6% | [5] 19.4% | [6] 12.9%

CC(C)NS(=O)(=O)c1ccc(Cl)cc1
inactive: [1] 11.6% | [2] 1.65% | [3] 12.4% | [4] 0.4% | [5] -1.1% | [6] 1.85%

COC(=O)C1=CN(c2ccccc2)C(=O)C1
inactive: [1] 5.5% | [2] -14.3% | [3] -6.95% | [4] -26.1% | [5] -8.7% | [6] 7.45%

NCCSCc1ccccc1Cl
inactive: [1] -10.3% | [2] -27.2% | [3] -50.9% | [4] -33.5% | [5] -23.6% | [6] -0.4%

CC(C)CC(CC(C)C)OB(OC(CC(C)C)CC(C)C)OC(CC(C)C)CC(C)C
inactive: [1] -27.8% | [2] -15.3% | [3] -14.6% | [4] 10.9% | [5] -0.3% | [6] -7.8%

CC(=O)C1C(=O)C(=O)N(c2ccc(F)cc2)C1=O (centres undefined)
inactive: [1] -17.4% | [2] -15.5% | [3] -5.4% | [4] -6.95% | [5] -25.9% | [6] -27.3%

NCCOCC(N)C(=O)O (centres undefined)
inactive: [1] -9.3% | [2] -14.4% | [3] -52.4% | [4] -27.1% | [5] -51% | [6] 8.4%

CC(=O)NC(CCCCNC(=O)NCCCl)C(=O)NCc1ccccc1 (centres undefined)
inactive: [1] 3.3% | [2] -22.8% | [3] -2.85% | [4] 20.8% | [5] -12% | [6] -8.9%

CC(=O)c1cccc(NC(=O)Nc2cccc(C)n2)c1
inactive: [1] -9.55% | [2] 32.8% | [3] 11.9% | [4] -24.6% | [5] 8.55% | [6] 12.6%

O=C(Nc1ccccc1[N+](=O)[O-])C(=O)Nc1ccccc1[N+](=O)[O-]
inactive: [1] -7.55% | [2] 5.9% | [3] -2.95% | [4] -22.5% | [5] -0.9% | [6] -0.25%

O=C(Nc1cccc([N+](=O)[O-])c1)Oc1ccc(-c2ccccc2)cc1
inactive: [1] 17.9% | [2] 36.2% | [3] 18.5% | [4] -3.75% | [5] 57.7% | [6] 25.4%

COc1ccc(OC)c(C2=CCCCCC2)c1
inactive: [1] 7.6% | [2] -6.15% | [3] 3.1% | [4] -22.1% | [5] -7.85% | [6] 13.5%

C/C(=N/NC(=O)NN)c1cccc(O)c1
inactive: [1] 3.1% | [2] -11.8% | [3] -16.6% | [4] 2.15% | [5] -4.5% | [6] -19.2%

O=C(NCc1cccnc1)Nc1cccc2c(NC(=O)NCc3cccnc3)cccc12
inactive: [1] -17.1% | [2] -6.3% | [3] 5.8% | [4] 14.5% | [5] -0.05% | [6] 13.9%

NCCCOc1ccccc1
inactive: [1] -3.6% | [2] -7.8% | [3] -5.1% | [4] -10.3% | [5] -7.05% | [6] -9.35%

CC(=O)Oc1cc(I)cc(C(=O)O)c1
inactive: [1] -10% | [2] 9.85% | [3] -1.05% | [4] -9.15% | [5] 3.3% | [6] -10.4%

COC1/C=C/OC2(C)Oc3c(C)c(O)c4c(O)c(c(/C=N/N(C)c5ccc([N+](=O)[O-])cc5[N+](=O)[O-])c(O)c4c3C2=O)NC(=O)C(C)=C/C=C/C(C)C(O)C(C)C(O)C(C)C(OC(C)=O)C1C (centres undefined)
inactive: [1] 10.2% | [2] 55.6% | [3] 31.5% | [4] 63.6% | [5] 40.3% | [6] 56%

O=[N+]([O-])c1cccc(C2=NON(c3ncccn3)C3N=CC=CN23)c1 (centres undefined)
inactive: [1] 11.9% | [2] -17.7% | [3] 14.3% | [4] -4.9% | [5] -9.65% | [6] 26.1%

COc1ccc(CC(=O)OCC2CCCO2)cc1OC (centres undefined)
inactive: [1] -8.5% | [2] -1.25% | [3] 9.9% | [4] -20.6% | [5] 5.6% | [6] 4%

[O-]c1csc2n(-c3ccccc3)c3ccccc3[n+]12
inactive: [1] 4.95% | [2] -16% | [3] 1.85% | [4] 28.4% | [5] -4.65% | [6] 6.65%

Cc1cccc(C(=O)NC(C)C)c1
inactive: [1] -7.75% | [2] -40% | [3] -5.9% | [4] 15.8% | [5] -4.95% | [6] -19.6%

COc1cccc2c1C(=N)c1c(O)c3c(c(O)c1C2=O)C[C@@](O)(C(C)=O)C[C@@H]3OC1CC(N)C(O)C(C)O1 (some centres undefined)
inactive: [1] 42.5% | [2] -26.1% | [3] -11.7% | [4] 34.2% | [5] -4.35% | [6] 13.9%

O=C(NC1CCC(CC2CCC(NC(=O)C34CC5CC(CC(C5)C3)C4)CC2)CC1)C12CC3CC(CC(C3)C1)C2 (centres undefined)
inactive: [1] -13% | [2] 7.6% | [3] 19.3% | [4] -6.25% | [5] -1.85% | [6] 4.35%

CCN(CC)CCCC(C)n1c(SC)nc2cc(Cl)ccc21 (centres undefined)
inactive: [1] -11.5% | [2] -32.9% | [3] 9% | [4] -32.6% | [5] 7.2% | [6] -7.7%

CCOC(=O)C1CSSCC(N)C(=O)N1 (stereo not drawn) (H-Cys-Cys-OEt; disulfide 1-2; configuration not given here)
inactive: [1] 5.65% | [2] -1.25% | [3] -11.6% | [4] -48.8% | [5] -11.6% | [6] 4.7%

N#CCN1c2ccccc2CCC1Cl (centres undefined)
inactive: [1] -10.9% | [2] -17.6% | [3] -5.05% | [4] -7.45% | [5] 11.2% | [6] 12.4%

CN(C)c1ccc(N=Cc2ccc3c(c2)OCO3)cc1
inactive: [1] -6.65% | [2] 6.3% | [3] -15.3% | [4] -18.1% | [5] -6.1% | [6] -0.05%

Nc1ncnc2nc(-c3ccc(C(=O)c4cccc([N+](=O)[O-])c4)cc3)[nH]c12
inactive: [1] 1.85% | [2] 6.35% | [3] -7.5% | [4] -5.4% | [5] 14.6% | [6] -13.2%
